In the library only some 12% were active in any assay of this set; here they are far more common.
BAZ2B block: blocks human BAZ2B | Q9UIF8 | AlphaScreen BAZ2B-H3K14Ac peptide displacement | Potency, µM (series often up to 114 µM), actives largely listed as inhibitors | actives 4.4% (n = 360,000) | AID 504333; also: nearly all actives have a fitted effect of over 60% in size
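BAZ2B (50 nM) with biotin-H3(5-23)K14Ac peptide (50 nM) in PBS pH 7.4, 0.01% Tween-20, preformed 30 min, then compound 30 min at room temperature; top concentration 110uM. AlphaScreen streptavidin donor/nickel chelate acceptor beads (10 ug/mL final), 20 min dark, signal read.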
G9a inh: G9a (human) methyltransferase inhibition. G9a H3K9 monomethylation, AlphaScreen, 2 h. AID 504332. Potency, µM (highest dose often 102 µM), usual class: inhibitors. actives 8.8% (n = 350,000); also: nearly all actives have a fitted effect of over 75% in size
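Readings reflect AlphaScreen signal from monomethyl-H3K9 antibody detection. HMT at 20 nM; substrate b-H3K9 500 nM; cofactor SAM 20 uM; 2 h RT reaction; compounds tested as titrations in qHTS with 15 min preincubation.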
Sfp inh: blocks B. subtilis Sfp PPTase activity. actives 3.5% (n = 310,000). Biochemical Sfp PPTase activity, qHTS. AID 1490. Q9F4F7. Potency, µM, actives largely listed as inhibitors;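 also: the enzyme is Sfp with the accession as filed and its product quenches rhodamine fluorescence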
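Fluorescence-quenching assay with 15 nM Sfp, 5 uM rhodamine-CoA and 12.5 uM BHQ-2-labelled ybbR peptide in pH 7.6 Hepes/MgCl2 buffer. Enzyme was pre-incubated with compound for 15 min at room temperature. Rate was taken from the 30-min fluorescence change (525/598 nm).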
TDP1 inh: blocks human tyrosyl-DNA phosphodiesterase 1; actives 0.28% (n = 350,000); AID 485290; recombinant TDP1, AlphaScreen DNA substrate cleavage; Potency, µM (doses to about 130 µM), most hits filed as inhibitors; also: nearly all actives have a fitted effect of over 40% in size
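Compounds were preincubated with Tdp1 (1 nM final) for 15 min at room temperature before substrate (15 nM final) started a 5 min reaction; beads (10 ug/ml final) were then added for 10 min before AlphaScreen detection.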
JMJD2A Tudor inh: JMJD2A Tudor domain (human) inhibition; AID 504339; actives 4.4% (n = 390,000); Potency, µM (highest dose often 114 µM), actives largely listed as inhibitors; O75164; AlphaScreen JMJD2A-Tudor / H3K4me3 peptide binding; also: nearly all actives have a fitted effect of over 50% in size
HP1b chromo inh: blocks HP1-beta chromodomain binding to methylated histone tails; P83916; AlphaScreen HP1-beta / biotin-H3K9me3 peptide binding; Potency, µM (titrated, usually from 114 µM), actives largely listed as inhibitors; actives 0.56% (n = 390,000); AID 540317; also: nearly all actives have a fitted effect of over 70% in size
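HP1-beta protein (50 nM final) preincubated 30 min at room temperature with biotinylated H3(1-18)K9me3 peptide (50 nM) in PBS pH 7.4, 0.01% Tween-20, then compound added for 30 min. AlphaScreen streptavidin donor/nickel chelate acceptor beads (10 ug/mL final), 30 min dark, luminescence read.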
Hits are given with their value; - = inactive; ? = inconclusive; . = not tested or not shown; [ ] = remark or other dose. Calls follow the shape of the dose curve; as a rule, active = well fitted curve in the direction sought with a large enough effect; inconclusive = small, poorly fitted or top-dose-only effect, or another doubt; inactive = no such curve, though single readings can be large; an effect the other way counts as inactive or inconclusive.

SMILES | BAZ2B block | G9a inh | Sfp inh | TDP1 inh | JMJD2A Tudor inh | HP1b chromo inh
CCOC(=O)C1CCN(Cc2cc(C(C)(C)C)c(O)c(C(C)(C)C)c2)CC1 | - | 56µM | ? | - | - | -
Cc1ccc2nc(SCC(=O)c3cc(C)n(C)c3C)[nH]c2c1 | - | - | - | - | - | -
Cc1[nH]nc(N)c1N=Nc1ccc(Br)cc1 | 40µM | . | - | - | . | .
O=C(c1ccccc1)N1CCN(c2ccc([N+](=O)[O-])c(NCc3cccnc3)c2)CC1 | - | - | - | - | ? | ?
COc1cccc(N2CCN(C(=O)c3cnc4c(C)cccn4c3=O)CC2)c1 | - | - | . | - | - | -
Cc1cccc2sc(NC(=O)CCn3cccc3)nc12 | . | 50.1µM | - | - | - | ?
O=C(Nc1ccccc1C(=O)N1CCCCC1)NC1CCCCC1 | - | . | - | - | 79.4µM | -
Cc1csc(SCC(=O)c2ccc(S(=O)(=O)N3CCOCC3)cc2)n1 | - | 28µM | ? | - | 56µM | -
CCCCCCCCCCCC(=O)OCC(O)C1OCC(O)C1O (stereo not given) | . | -[12.7 µM] | - | . | . | .
COc1ccccc1C(=O)NCC1(N2CCN(C)CC2)CCCCC1 | - | - | . | - | - | -
Cc1cc2nc3c(=O)[nH]c(=O)nc-3n(CC(O)C(O)C(O)COP(=O)(O)O)c2cc1C (stereo not given) | . | ? | - | - | . | .
CCCc1cc(=O)[nH]c(Nc2ccccc2O)n1 | - | - | . | - | - | -
CCn1c(SCC(=O)Nc2ccc(N(C)C)cc2)nnc1-c1ccco1 | - | 40µM | - | - | - | -
O=c1c2nc(Br)n([C@@H]3O[C@@H]4CO[P@@](O)(=S)O[C@H]4[C@H]3O)c2nc2[nH]c(-c3ccccc3)cn12 | . | . | - | 22µM | . | .
Cc1nc2c(cnn2-c2ccccc2Cl)c(=O)n1-c1ccc(N2CCC(C)CC2)cc1 | ? | 50µM | - | - | ? | -
Cc1ccccc1CSc1nnc2[nH]c(=O)cc(C)n12 | - | - | . | - | - | -
Cc1cccc(-n2c(C)cc(/C=N\NC(=O)c3ccco3)c2C)c1 | ? | 45µM | - | - | - | -
Cc1cc2c(c(=O)o1)[C@H](O)[C@H]1O[C@@H]1C2=O | . | . | - | ? | . | .
COc1cc2c(cc1NC(=O)c1ccc3c(c1)OCO3)oc1ccccc12 | - | - | - | - | - | -
O=C(/C=C/c1ccco1)N/C(=C\c1ccco1)C(=O)NCCc1nc2ccccc2[nH]1 | ? | 44.7µM | 50.1µM | - | ? | -
O=C(CSc1nc2ccccc2[nH]1)N1CCN(c2ccccc2)CC1 | - | ? | - | - | - | -
Cc1cc(-n2c(C)cc(C(=O)COc3cccnc3[N+](=O)[O-])c2C)no1 | ? | 40µM | . | - | - | -
O=C(N/N=C/c1cc([N+](=O)[O-])ccc1O)c1cccc(NC(=O)c2cccc(Cl)c2)c1 | - | - | - | 56µM | - | -
Cc1cccc(OCCn2cnc(Cl)c2Cl)c1 | 28µM | - | - | - | - | -
Cc1cc(C(=O)NC(C)CCC(C)C)c2ccccc2n1 (stereo not given) | - | 45µM | - | - | - | -
SMILES | BAZ2B block | G9a inh | Sfp inh | TDP1 inh | JMJD2A Tudor inh | HP1b chromo inh
Cc1ccc2cc3cc(C(=O)N(C)c4ccccc4C)oc3nc2c1 | . | - | . | - | - | -
COc1ccc(Br)cc1CN1CCSCC1 | ? | 44.7µM | - | . | 3.55µM | 56.2µM
Cc1ccc(NC(=O)CN(C)C(=O)c2ccccc2Cc2ccccc2)cc1 | - | - | . | - | - | -
CCc1ccc2[nH]c(=O)c(CN(Cc3ccccc3OC)Cc3nnnn3Cc3ccco3)cc2c1 | - | ? | - | - | - | -
O=C(CCNS(=O)(=O)c1ccc(OC(F)(F)F)cc1)N1CCN(C/C=C/c2ccccc2)CC1 | - | - | - | - | - | -
COc1ccc(-c2nc(-c3ccccc3)oc2NC(C)C)cc1 | . | . | - | - | . | .
CC(=O)c1cccc(NC2c3ncccc3C(=O)N2Cc2ccco2)c1 (stereo not given) | - | 50.1µM | 79.4µM | - | - | -
CC(C)n1cnnc1SCC(=O)Nc1ccc(Br)cc1F | - | - | - | - | - | -
CCOCc1nnc(NC(=O)C2c3ccccc3Oc3ccccc32)s1 | ? | - | ? | - | - | -
Cc1ccc(/C=N/NC(=O)CN2CCN(S(=O)(=O)c3ccc(Br)cc3)CC2)s1 | - | ? | - | - | - | -
